This is part of a sample that, as a whole, favours compounds with a hit. Of some 79,000 tested, about 15% had one in any assay. A number with no mark means an inactive call. Activity calls are given as the source filed them. Cut-off read from the data, not from the text of the source: active = growth inhibition above about 70%; inactive = the rest. Starred links: 1 amine or outer side, 2 acyl side, 3 side chain; linkers in the order of their positions; H or OH if unused. Positions of bridges follow the written chain, without caps; N, C: chain ends. Non-standard residues stand in square brackets, D forms with d. Residues, ends and D or L forms follow the SMILES beside them. Chains are numbered I, II in the order given. Actinocin(9to1) = Cc1c2oc3c(C)ccc(C(=O)[*:1])c3nc-2c(C(=O)[*:2])c(N)c1=O; aThr = C[C@H](O)[C@H](N)C(=O)O; NMeV = CN[C@H](C(=O)O)C(C)C; Sar = CNCC(=O)O

A short description of the test: NCI Yeast Anticancer Drug Screen. Data for the sgs1 mgt1 strain (AID 161).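 Note: 0% = growth of cultures given vehicle only.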 The note with it: S. cerevisiae sgs1 mgt1 strain, active compounds read high. The method, then:
Growth inhibition of yeast strains with defined genetic alterations is measured as a screen for potential anti-cancer activity. Selected strains with alterations in DNA damage repair or cell cycle control were exposed to compounds and growth inhibition was measured relative to vehicle treated controls. The strain used in this assay is sgs1 mgt1

[1] abbreviates: at 5.0 µM (retest, dose inferred, filed as 0.5).
[2] abbreviates: at 50.0 µM (retest, dose inferred, filed as 5.0).

Turning to `CN(C)N=Nc1ccc(NC=O)cc1`, the growth inhibition under setting [1] is -7%, the growth inhibition under setting [2] was -44% and the growth inhibition (at 50.0 µM) is 66.2%.
The matching figures for `CNC(=O)OCc1c(COC(=O)NC)c(C)n(-c2ccc(Cl)c(Cl)c2)c1C`: 5%, 23% and 89.5% (active).
`COc1cc(C(C)(C)C)cc(OC)c1C(O)(c1c(OC)cc(C(C)(C)C)cc1OC)c1c(OC)cc(C(C)(C)C)cc1OC`: the growth inhibition under setting [1] was 13%, the growth inhibition under setting [2] was 97% (active) and the growth inhibition (at 50.0 µM) was 80.1% (active).
The like results for `c1ccc(N/N=C2\CC(c3ccccc3)Oc3ccccc32)cc1` (configuration not stated) were, in that order, -5%, 26% and 74% (active).
The like results for `CSc1ccc2c(c1)C(N1CCN(C)CC1)Cc1ccccc1S2` (configuration not stated) were, in that order, 98% (active), 86% (active) and 84.2% (active).
Consider `Nc1ccc2cc(Br)c3ccccc3c2c1`, for which the growth inhibition by setting is: under setting [1], 13%; under setting [2], 50%; (at 50.0 µM) 88.5% (active).
The like results for `O=C(CCCN1CCC2(CC1)OC(=O)N(c1ccccc1)C2=O)c1ccccc1` were, in that order, 48%, 69% and 85.9% (active).
The matching figures for `Cc1ccc2oc(-c3cccc(N)c3)nc2c1`: 10%, 48% and -18.8%.
The like results for `CN(C)CCC(=O)c1c[nH]c2ccccc12` were, in that order, 15%, 57% and 63%.
Regarding `Cc1c2oc3c(C)ccc(C(=O)N[C@@H]4C(=O)N[C@H](C(C)C)C(=O)N5CCC[C@H]5C(=O)N(C)CC(=O)N(C)[C@@H](C(C)C)C(=O)O[C@H]4C)c3nc-2c(C(=O)N[C@@H]2C(=O)N[C@H](C(C)C)C(=O)N3CCC[C@H]3C(=O)N(C)CC(=O)N(C)[C@@H](C(C)C)C(=O)O[C@H]2C)c(N)c1=O` (I: [aThr][dV]P[Sar][NMeV] / II: [aThr][dV]P[Sar][NMeV]; ester I:1-I:C, II:1-II:C; linker I:N-II:N via Actinocin(9to1)), the growth inhibition by setting is: under setting [1], 24%; under setting [2], 97% (active); (at 50.0 µM) 92.5% (active).
The like results for `Cc1ccccc1C1=C(CC(=O)O)c2ccccc2CC1C` (configuration not stated) were, in that order, 2%, 20% and 99.6% (active).
Take `CN(C)CCNC(=O)c1cccc2nc3c4ccccc4c4ccccc4c3nc12`: the growth inhibition reads like this: under setting [1], 17%; under setting [2], 97% (active); (at 50.0 µM) 96.2% (active).
The matching figures for `Oc1ccc(Br)cc1C=Nc1cccc(C(F)(F)F)c1`: 1%, 63% and 81.7% (active).
The like results for `CCCCCCCCCC/C=C\CC(=O)O` were, in that order, -1%, 89% (active) and 6.35%.

The values are drawn from PubChem BioAssay (NCI).
